Assay results taken from PubChem BioAssay AID588494 (NMMLSC, 2011).
This is one part of the list.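 How the source made its calls: active means response vs DMSO under 50%, meaning signal dropped by over half, treated as fluorescence quencher; inconclusive means no clear call, values can overlap the other calls; inactive means the rest.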

Test: bead-bound aptamer fluorescence quenching artefacts – biochemical, single concentration, cherry pick 2, flow cytometry, artefact control for GRK2 aptamer binding project, confirmation (AID 588494);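 further: labelled aptamer on streptavidin beads without GRK2 as a quench counter-screen; 100% = bead fluorescence of DMSO wells and lower means quenching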
Details: carboxyfluorescein RNA aptamer beads, at 10 µM, stronger effect = lower value

Fluorescence response vs DMSO, inactive:
CC(=O)c1ccc(N2CCN(C(=O)c3ccc4nc[nH]c4c3)CC2)cc1 102%, COc1ccc(Cl)cc1NC(=O)CCS(=O)(=O)c1cc2c(cc1C)NC(=O)CO2 98%, COc1cc([N+](=O)[O-])cc([N+](=O)[O-])c1NC(=O)N1CCOCC1 103%, O=C(NCCCN1CCCCCC1)c1ccc(N2CCCC2=O)cc1 100%, O=C(CCS(=O)(=O)c1ccccc1)NC1CCCC1 94%, CCOCCCNC(=O)c1ccc(CS(=O)(=O)c2cccc(C(F)(F)F)c2)o1 103%, O=C(NC1C2CC3CC(C2)CC1C3)c1ccc(N2CCNCC2)c([N+](=O)[O-])c1 (stereo not given) 101%, CCOCCc1c(O)nc(SCC(=O)NCc2ccco2)[nH]c1=O 100%, COc1ccccc1C(=O)N(Cc1ccc(C)o1)C1CCS(=O)(=O)C1 (stereo not given) 98%, CCOC(=O)C1=C(N)N(c2ccc(C)cc2)C2=C(C(=O)CCC2)C1c1cccs1 (stereo not given) 106%, CC1Sc2ccc(S(=O)(=O)CCC(=O)NCc3ccccc3Cl)cc2NC1=O (stereo not given) 100%, COc1cccc(OC)c1C(=O)Nc1ccc(Cc2ccncc2)cc1 98%, CCOc1ccc(OCC)c(NC(=O)CCS(=O)(=O)c2ccc(C)cc2)c1 99%, Cc1ccc(S(=O)(=O)CC(=O)Nc2sc(C)c(C)c2C(N)=O)cc1 103%, NC(=O)[C@H]1CC2(CC(c3cccc(NC(=O)[C@H]4CCC(=O)N4)c3)=NO2)CN1C(=O)c1ccccc1C(=O)c1ccccc1 (stereo not given in full) 101%, COCCn1c(N)c(NCc2ccccc2)c(=O)[nH]c1=O 103%, CC1CCN(C(=S)NC2CC3CCC2C3)CC1 (stereo not given) 99%, CN=C(Nc1cccc(S(=O)(=O)N2CCOCC2)c1)c1ccccc1 110%, CCN1CCN(C(=O)N[C@@H](C(=O)N[C@@H]2C(=O)N3C(C(=O)O)=C(CSc4nnnn4C)CS[C@H]23)c2ccc(O)cc2)C(=O)C1=O 99%, Cc1nnc(SCC(=O)N2c3ccccc3C(C)(c3ccc(Cl)cc3)CC2(C)C)s1 (stereo not given) 100%, CCC(C)(C(=O)NC1CCCCC1)N(C)C(=O)c1ccc2c(c1)OCO2 (stereo not given) 103%, COc1ccc(Cl)cc1NC(=O)CCS(=O)(=O)c1ccc(Br)cc1 101%, CCc1nn(CCCN2CCN(c3cccc(Cl)c3)CC2)c(=O)n1CCOc1ccccc1 100%, O=[N+]([O-])c1ccccc1S(=O)(=O)Nc1cccc2cccnc12 103%, O=C(C1CCCN(S(=O)(=O)c2ccc([N+](=O)[O-])cc2)C1)N1CCCCC1 (stereo not given) 103%
